PubChem BioAssay (EPA / NIEHS)
Active and inactive are the calls of the source. The calls were made as follows: active = hit-call score of the fitted dose curve at least 0.9, where 1 is the maximum; inactive = score below 0.9.

test: CCTE_Shafer_MEA_acute_spike_number: CCTE's Neural Acute Assay for Total Number of Spikes, Shafer Lab (AID 2284008);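 as to AC50: curve fitted for decrease in spike count so AC50 reflects inhibitors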
In short: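 Cortical neurons from rat, matured to DIV 13 or 15 on microelectrode arrays, are recorded at 37 C before and during 40-min exposure to 0.03-40 uM compound. Wells need >/= 10 active electrodes.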

| SMILES | outcome | AC50 |
| --- | --- | --- |
| Oc1c(Cl)cc(Cl)cc1Sc1cc(Cl)cc(Cl)c1O | inactive | – |
| OCC(CO)(CBr)CBr | inactive | – |
| CCCCC=O | inactive | – |
| N=C(N)c1ccc(OCCCCCOc2ccc(C(=N)N)cc2)cc1 | inactive | – |
| CCCCCCCCCCCC | inactive | – |
| CCCCc1oc2ccccc2c1C(=O)c1cc(I)c(OCCN(CC)CC)c(I)c1 | – | 8910 nM (active) |
| CN(C)CCOC(c1ccccc1)c1ccccc1 | – | 4980 nM (active) |
| Oc1ccc(Cc2ccccc2O)cc1 | – | 2.92 nM (active) |
| O=C(CCCN1CCC(O)(c2ccc(Cl)cc2)CC1)c1ccc(F)cc1 | – | 1700 nM (active) |
| CC(=O)Nc1ccc(O)cc1 | inactive | – |
| CCC(C)c1ccccc1O (configuration not stated) | – | 2060 nM (active) |
| O=C1NS(=O)(=O)c2ccccc21 | – | 9.78 nM (active) |
